# Results reported in PubChem BioAssay.
# Activity calls are given as the source filed them.
# Legend:
# [1] = small molecules captured by biotinylated probe aFSTL3 – biochemical, small-molecule microarray, fluorescence 635/667, stem cell growth factor project, primary screen (AID 1064); details: higher = more signal;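 further: measures binding of the biotinylated anti-FSTL3 antibody to printed compounds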
# [2] = binders from COS7 lysate, DM2A8 probe, primary screen, torsin A project, cell lysate, small-molecule microarray, fluorescence 635/667 (AID 1065); details: higher = more signal, COS7 lysate expressing mutant human TOR1A
# [3] = small molecules captured by biotinylated probe aFGF2 – biochemical, small-molecule microarray, fluorescence 635/667, stem cell growth factor project, primary screen (AID 1067); details: higher = more signal;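 further: measures binding of biotinylated aFGF2 protein to printed compounds on slides; z-score merges feature fluorescence and signal-to-noise across triplicate slides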
# [4] = small molecules captured by biotinylated probe aFGF10 – biochemical, small-molecule microarray, fluorescence 635/667, stem cell growth factor project, primary screen (AID 1071); details: higher = more signal;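 further: score merges 667 nm spot intensity and signal to noise from triplicate slides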
# [5] = target: Neurogenic locus notch homolog protein 2 (Homo sapiens) (UniProt Q04721); test: small molecules binding Notch2 protein – biochemical, small-molecule microarray, 635 nm fluorescence, stem cell growth factors, primary screen (AID 1073); details: higher = more signal
# [6] = target: Pro-neuregulin-1, membrane-bound isoform (Homo sapiens) (UniProt Q02297); test: small molecules binding neuregulin-1 protein – biochemical, small-molecule microarray, fluorescence 635/667, psychiatric disease protein project, primary screen (AID 1075); details: NRG1 binding, 635 nm fluorescence, higher = more signal;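 further: score combines 667 nm spot fluorescence with signal to noise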
# [7] = system: Neuregulin-1 EGF-like domain; test: small molecules binding NRG1 EGF domain – biochemical, small-molecule microarray, 635 nm fluorescence, primary screen (AID 1081); details: higher = more signal;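 further: binding of the protein to compounds printed on small-molecule microarray slides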
# [8] = FRG1 expression reporter modulators in myotubes – cell-based, C2C12 myotubes, firefly/Renilla luciferase, luminescence, FRG1 inhibition for FSHD, primary screen (AID 1084); details: FRG1 promoter luciferase, higher = more signal, called active from +8 up or from −8 down
# [9] = small molecules captured by biotinylated probe aFST – biochemical, small-molecule microarray, fluorescence 635/667, stem cell growth factor project, primary screen (AID 1086); details: higher = more signal;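 further: score merges 667 nm fluorescence with signal-to-noise of each printed compound spot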
# [10] = binders of probe aHhip on microarray, primary screen, stem cell growth factor project, biochemical, small-molecule microarray, fluorescence 635/667 (AID 1087); details: higher = more signal;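 further: score merges spot fluorescence at 667nm with spot signal to noise ratio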
# [11] = system: PRMT1 (protein arginine N-methyltransferase 1); test: small molecules binding arginine methyltransferase PRMT1 – biochemical, small-molecule microarray, 635 nm fluorescence, primary screen (AID 1088); details: higher = more signal;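 further: binding of Prmt1 protein to compounds spotted on small-molecule microarray slides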
# [12] = growth effects on S. cerevisiae YJM789 – YJM789 clinical isolate, OD600, 24 h, basal, primary screen (AID 1089); details: higher = more signal, called active from +8 up or from −8 down;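 further: growth of clinical yeast isolate S. cerevisiae YJM 789 seeded 1000 cells per well; test concentration not given here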
# [13] = S. pombe growth modifiers, basal conditions – strain 972, OD600, 24 h, no modulator, primary screen (AID 1090);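 further: basal condition with compound alone and no growth modifier present; test concentration not given here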; details: S. pombe 972 growth, higher = more signal, called active from +8 up or from −8 down
# [14] = budding yeast growth modifiers under rapamycin – strain BY4716, OD600, 96 h, primary screen (AID 1091); further: test concentration not given here; details: S. cerevisiae BY4716 + rapamycin, higher = more signal, called active from +8 up or from −8 down
# [15] = target: Torsin-1A-interacting protein 2 (Homo sapiens) (UniProt Q8NFQ8); test: small molecules binding lysate-expressed LULL1 – cell lysate, human LULL1 lysate, 635/667 nm fluorescence, primary screen (AID 1092); details: small-molecule microarray, hLULL1 lysate binding, 635 nm fluorescence; higher = more signal;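 further: probe is lysate of COS7 cells overexpressing human LULL1; score merges per-feature 667 nm fluorescence with signal-to-noise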
# [16] = optical density change of DRC41 E. coli – strain DRC41, OD650, 24 h, E. coli filamentation project, primary screen (AID 1093);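 further: MC1000 strain lacking acrAB efflux and sulA so SOS filamentation is blocked; test concentration not given here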; details: E. coli DRC41 growth, higher = more signal, called active from +8 up or from −8 down
# [17] = probe aLefty2 binding to arrayed compounds – biochemical, biotinylated probe, 635/667 nm fluorescence, primary screen (AID 1094); details: small-molecule microarray, higher = more signal;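 further: score merges spot fluorescence near 667 nm with spot signal-to-noise ratio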
# [18] = system: Noggin (protein binding on small-molecule microarray); test: small molecules binding Noggin protein – biochemical, 635/667 nm fluorescence, primary screen (AID 1095); details: 635 nm fluorescence, higher = more signal;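 further: score merges 667 nm feature fluorescence with signal to noise over triplicate slides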
# [19] = target: Neurogenic locus notch homolog protein 3 (Homo sapiens) (UniProt Q9UM47); test: small molecules binding NOTCH3 protein – biochemical, 635/667 nm fluorescence, primary screen (AID 1096); details: small-molecule microarray, 635 nm fluorescence, higher = more signal
# [20] = probe aEGFR binding to arrayed compounds – biochemical, biotinylated probe, 635/667 nm fluorescence, primary screen (AID 1097); details: small-molecule microarray, higher = more signal;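 further: probe is a biotinylated anti-EGFR antibody binding compounds printed on slides; score combines fluorescence near 667 nm and signal to noise of each spot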
# Sequence of Neurogenic locus notch homolog protein 3 (Homo sapiens) (Q9UM47 whole entry, looked up): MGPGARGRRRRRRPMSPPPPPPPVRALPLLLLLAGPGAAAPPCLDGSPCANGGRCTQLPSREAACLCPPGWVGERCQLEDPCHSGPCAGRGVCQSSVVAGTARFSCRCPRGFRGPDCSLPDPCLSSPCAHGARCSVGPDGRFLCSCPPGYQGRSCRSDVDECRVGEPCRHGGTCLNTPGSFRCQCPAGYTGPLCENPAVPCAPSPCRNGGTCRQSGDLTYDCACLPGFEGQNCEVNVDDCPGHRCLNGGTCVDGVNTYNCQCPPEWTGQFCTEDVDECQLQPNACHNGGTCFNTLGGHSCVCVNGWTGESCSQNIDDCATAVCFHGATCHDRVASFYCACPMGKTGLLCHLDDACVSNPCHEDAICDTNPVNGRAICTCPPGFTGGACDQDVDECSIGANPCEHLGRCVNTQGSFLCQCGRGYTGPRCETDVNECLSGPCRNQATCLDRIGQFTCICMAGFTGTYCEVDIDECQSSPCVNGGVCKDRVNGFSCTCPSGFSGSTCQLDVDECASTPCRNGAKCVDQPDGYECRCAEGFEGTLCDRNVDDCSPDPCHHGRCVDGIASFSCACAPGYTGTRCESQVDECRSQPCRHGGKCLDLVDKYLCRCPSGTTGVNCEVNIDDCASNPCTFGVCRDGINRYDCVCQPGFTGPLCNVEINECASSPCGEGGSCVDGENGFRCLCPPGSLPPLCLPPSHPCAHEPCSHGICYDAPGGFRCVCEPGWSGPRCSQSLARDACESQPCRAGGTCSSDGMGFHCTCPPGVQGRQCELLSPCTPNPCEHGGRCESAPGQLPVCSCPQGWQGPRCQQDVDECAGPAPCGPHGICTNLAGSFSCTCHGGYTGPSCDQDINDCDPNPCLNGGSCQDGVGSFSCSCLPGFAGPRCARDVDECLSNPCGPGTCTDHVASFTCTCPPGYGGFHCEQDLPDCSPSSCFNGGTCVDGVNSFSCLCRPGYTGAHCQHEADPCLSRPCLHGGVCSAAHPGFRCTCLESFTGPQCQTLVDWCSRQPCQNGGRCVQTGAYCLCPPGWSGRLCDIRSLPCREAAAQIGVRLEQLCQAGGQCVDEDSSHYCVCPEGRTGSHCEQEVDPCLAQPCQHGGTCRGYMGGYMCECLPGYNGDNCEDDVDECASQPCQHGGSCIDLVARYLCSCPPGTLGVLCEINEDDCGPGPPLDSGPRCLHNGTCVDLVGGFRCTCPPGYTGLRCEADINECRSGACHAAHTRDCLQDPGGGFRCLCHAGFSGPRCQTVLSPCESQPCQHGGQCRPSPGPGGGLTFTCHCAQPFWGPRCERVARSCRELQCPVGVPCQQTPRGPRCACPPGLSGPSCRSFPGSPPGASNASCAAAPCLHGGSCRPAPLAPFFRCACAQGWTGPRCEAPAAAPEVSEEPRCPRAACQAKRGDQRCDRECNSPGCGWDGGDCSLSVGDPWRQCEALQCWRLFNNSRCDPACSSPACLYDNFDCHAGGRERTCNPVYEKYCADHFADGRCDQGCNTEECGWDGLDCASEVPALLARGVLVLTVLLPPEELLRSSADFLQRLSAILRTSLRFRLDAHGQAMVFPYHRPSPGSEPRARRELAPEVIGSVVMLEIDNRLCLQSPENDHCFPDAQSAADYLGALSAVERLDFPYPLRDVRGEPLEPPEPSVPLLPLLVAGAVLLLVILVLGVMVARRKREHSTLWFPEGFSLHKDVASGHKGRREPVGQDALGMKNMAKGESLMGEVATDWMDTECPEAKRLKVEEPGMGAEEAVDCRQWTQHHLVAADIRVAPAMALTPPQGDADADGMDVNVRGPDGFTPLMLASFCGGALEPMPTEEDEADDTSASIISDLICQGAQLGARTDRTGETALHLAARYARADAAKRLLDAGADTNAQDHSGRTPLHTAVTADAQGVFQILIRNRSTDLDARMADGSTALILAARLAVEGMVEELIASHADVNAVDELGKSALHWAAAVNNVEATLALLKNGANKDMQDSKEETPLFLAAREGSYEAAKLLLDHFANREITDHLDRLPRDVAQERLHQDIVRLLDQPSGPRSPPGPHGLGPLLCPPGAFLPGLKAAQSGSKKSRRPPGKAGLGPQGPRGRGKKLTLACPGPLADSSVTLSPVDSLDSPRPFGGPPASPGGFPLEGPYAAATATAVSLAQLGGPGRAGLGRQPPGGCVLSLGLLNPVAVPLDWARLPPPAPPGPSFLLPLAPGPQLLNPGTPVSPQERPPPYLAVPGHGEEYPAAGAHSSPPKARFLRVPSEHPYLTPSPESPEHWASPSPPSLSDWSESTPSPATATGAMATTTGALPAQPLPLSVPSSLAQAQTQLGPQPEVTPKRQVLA
# Sequence of Torsin-1A-interacting protein 2 (Homo sapiens) (Q8NFQ8 whole entry, looked up): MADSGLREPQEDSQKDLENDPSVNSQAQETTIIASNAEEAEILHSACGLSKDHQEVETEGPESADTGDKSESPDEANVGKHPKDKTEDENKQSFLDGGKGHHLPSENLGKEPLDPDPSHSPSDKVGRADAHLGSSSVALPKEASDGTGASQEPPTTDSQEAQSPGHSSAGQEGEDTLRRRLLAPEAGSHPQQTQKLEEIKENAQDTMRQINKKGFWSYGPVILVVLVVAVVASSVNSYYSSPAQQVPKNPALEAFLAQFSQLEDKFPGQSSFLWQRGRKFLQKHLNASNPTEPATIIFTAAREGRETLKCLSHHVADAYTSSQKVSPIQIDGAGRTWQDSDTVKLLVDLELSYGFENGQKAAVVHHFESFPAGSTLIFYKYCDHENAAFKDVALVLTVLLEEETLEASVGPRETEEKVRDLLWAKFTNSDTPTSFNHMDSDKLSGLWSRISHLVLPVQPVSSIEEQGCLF
# Sequence of Pro-neuregulin-1, membrane-bound isoform (Homo sapiens) (Q02297 whole entry, looked up, the tested form may be a part, canonical isoform): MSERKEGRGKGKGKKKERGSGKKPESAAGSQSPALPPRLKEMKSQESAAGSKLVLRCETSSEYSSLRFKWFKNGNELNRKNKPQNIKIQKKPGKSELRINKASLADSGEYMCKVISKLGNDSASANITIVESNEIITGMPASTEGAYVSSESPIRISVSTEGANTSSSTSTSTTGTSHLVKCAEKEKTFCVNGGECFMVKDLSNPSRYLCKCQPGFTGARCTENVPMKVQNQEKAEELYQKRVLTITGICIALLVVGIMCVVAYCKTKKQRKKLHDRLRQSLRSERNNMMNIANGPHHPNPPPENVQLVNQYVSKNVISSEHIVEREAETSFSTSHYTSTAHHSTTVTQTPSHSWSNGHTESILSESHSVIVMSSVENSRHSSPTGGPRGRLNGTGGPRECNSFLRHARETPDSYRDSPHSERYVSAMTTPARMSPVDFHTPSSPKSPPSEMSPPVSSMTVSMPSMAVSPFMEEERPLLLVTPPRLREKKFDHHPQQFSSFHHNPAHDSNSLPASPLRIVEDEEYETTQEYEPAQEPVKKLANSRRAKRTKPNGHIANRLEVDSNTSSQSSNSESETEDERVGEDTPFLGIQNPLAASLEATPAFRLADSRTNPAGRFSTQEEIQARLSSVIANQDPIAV
Compound,composite z-score [1],composite z-score [2],composite z-score [3],composite z-score [4],composite z-score [5],composite z-score [6],composite z-score [7],z-score [8],composite z-score [9],composite z-score [10],composite z-score [11],z-score [12],z-score [13],z-score [14],composite z-score [15],z-score [16],composite z-score [17],composite z-score [18],composite z-score [19],composite z-score [20]
[N-]=[N+]=Nc1ccccc1C[C@@]1(C(=O)NCCN2CCOCC2)N=C(c2ccc(OCCCO)cc2)O[C@@H]1c1ccccc1,0.234,0.205,0.146,0.409,1.59,1.6,1.24,-1.23 (inactive),1.01,-0.286,1.55,-2.58 (inactive),-4.77 (inactive),-1.77 (inactive),3.27,1.26 (inactive),-0.0673,0.748,1.08,0.0371
COC(=O)[C@@]1(Cc2ccc(F)cc2)[C@H]2c3cc(C(=O)N4CCCC4)n(Cc4ccc(C)o4)c3C[C@H]2CN1C(=O)c1ccccc1,0.285,0.145,0.157,0.883,1.53,0.714,1.14,1.62 (inactive),1.29,0.2,0.812,-0.849 (inactive),-0.0545 (inactive),0.0836 (inactive),2.88,-0.673 (inactive),0.381,1.2,0.556,0.277
O=C1C2C=CC(C(O)c3c(F)cccc3Cl)N(Nc3ccccc3)C2C(=O)N1c1ccccc1 (stereo not given),-0.0072,-0.0274,0.0363,0.354,1.7,1.86,1.25,-3.84 (inactive),1.09,-0.359,1.56,0.269 (inactive),0.211 (inactive),0.395 (inactive),3.43,0.063 (inactive),0.0313,0.461,1.04,-0.0251
C=CCOC(=O)[C@@H]1[C@H]2C(=O)O[C@H](c3ccccc3)[C@H](c3ccccc3)N2[C@H](c2ccc(OCCOC(=O)[C@@H]3C[C@@H]4C(=O)N5CCC[C@H]5C(=O)N4[C@@H]3c3ccc(O)cc3)cc2)[C@@]12C(=O)Nc1ccc(I)cc12,-0.354,-0.0315,-0.0958,0.235,0.666,0.596,1.19,-0.804 (inactive),0.965,-0.069,1.42,-0.577 (inactive),0.687 (inactive),2.09 (inactive),2.55,1.75 (inactive),-0.207,1.51,0.565,-0.242
COC(=O)c1c(CC[C@@H](CO)NC(=O)N2CCC[C@H]2Cn2cc(-c3ccccn3)nn2)oc(C(C)=O)c1C(=O)OC,-0.508,-0.0298,-0.1,0.639,-0.357,0.963,0.808,0.634 (inactive),-0.0939,-0.0427,0.986,-0.833 (inactive),0.195 (inactive),-1.46 (inactive),3.03,1.25 (inactive),-0.155,0.81,-0.126,-0.13
CC(C)N1C(=O)[C@@]2(Cc3ccccc31)c1ccccc1C(=O)N(C1CCCCC1)[C@H]2c1ccc(CO)cc1,-0.302,-0.0937,-0.132,0.397,0.184,0.452,1.24,0.0117 (inactive),-0.123,-0.296,1.56,-0.0915 (inactive),-0.34 (inactive),-2.58 (inactive),2.01,-1.61 (inactive),-0.132,0.79,0.79,0.0117
COCCCNC(=O)C1N=C(c2ccc(OCCCO)cc2)N(c2ccccc2)O1 (stereo not given),-0.39,0.461,0.0038,0.848,0.872,0.124,0.609,3.02 (inactive),0.504,0.0176,1.39,0.0302 (inactive),0.42 (inactive),-0.779 (inactive),1.94,0.919 (inactive),-0.0553,1.08,0.911,-0.0549
CS(=O)(=O)CCOC(=O)C1=CC(CCCO)=CC(c2ccc(CN3CCCC3)cc2)N(Cc2cc3c(cc2Br)OCO3)C=C1C(=O)OCCS(C)(=O)=O (stereo not given),0.26,1.77,0.127,1.22,1.38,2.1,1.25,-0.271 (inactive),0.624,0.224,1.46,0.978 (inactive),-5.34 (inactive),-1.62 (inactive),2.5,-0.567 (inactive),0.0417,0.334,1.15,0.101
N#Cc1ccc(NN2C(C(O)c3c(F)cccc3Cl)C=CC3C(=O)N(c4ccccc4)C(=O)C32)cc1 (stereo not given),0.394,0.187,0.199,0.63,1.69,1.97,0.456,-1.14 (inactive),1.18,0.0053,1.19,0.432 (inactive),1.62 (inactive),2.48 (inactive),3.53,-0.62 (inactive),0.222,-0.109,1.06,-0.244
